# Screening results as filed in PubChem BioAssay.
# The list is not random: actives were taken first. Their share in the collection is about 4.3%.
# D3 ag: activates the human D3 dopamine receptor; P35462; hit rate 0.58% among 410,000; max activation, %; D3R DiscoveRx beta-arrestin cells, luminescence, 90 min; in the data active = max activation above about 30%; note: 0% is about no effect
#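 Agonist mode: compounds and dopamine controls were applied to plated cells for 90 min at 37 degrees C after an overnight attachment at 1500 cells/well. Luminescent read-out followed 30 - 60 minutes at room temperature with DiscoveRx detection reagent.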
# GLP1R inv ag: inverse agonists of human GLP-1 receptor; Potency, µM (titrated, usually from 38.3 µM), for the others: at the highest dose activity change, negative = inhibition, most hits filed as inhibitors; hit rate 1.6% among 410,000; P43220; HEK293 GLP-1R CRE-luciferase, luminescence, 24 h; GLP-1R form is constitutively active; note: potency is the fitted concentration of half-maximal effect; % is set by controls: 0 for no effect and ±100 for the full control effect; nearly all actives have a fitted effect of over 55% in size
# Target sequence (P43220 whole entry, looked up): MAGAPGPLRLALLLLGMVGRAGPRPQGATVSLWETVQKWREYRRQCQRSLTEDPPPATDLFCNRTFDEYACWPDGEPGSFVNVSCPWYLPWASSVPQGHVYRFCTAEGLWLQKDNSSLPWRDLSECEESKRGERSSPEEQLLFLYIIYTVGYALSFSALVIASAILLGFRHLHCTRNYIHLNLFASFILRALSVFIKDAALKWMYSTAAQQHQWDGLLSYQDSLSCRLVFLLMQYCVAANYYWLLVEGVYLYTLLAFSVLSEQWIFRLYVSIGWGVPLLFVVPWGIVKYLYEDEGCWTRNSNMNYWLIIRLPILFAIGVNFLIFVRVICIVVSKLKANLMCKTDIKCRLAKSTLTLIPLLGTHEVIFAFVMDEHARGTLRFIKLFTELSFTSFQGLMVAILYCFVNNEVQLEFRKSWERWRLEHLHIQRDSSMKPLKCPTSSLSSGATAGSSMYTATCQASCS
#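 Cells are plated, allowed 12 hours at 37 deg C, then treated with compounds for 24 hr before luciferase detection reagent is added and luminescence is read after 12 min at room temperature. The HEK293 line carries constitutively active GLP-1R with a cAMP-responsive reporter.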
# D3 antag: blocks the human D3 dopamine receptor; P35462; D3R cells, DiscoveRx beta-arrestin luminescence, antagonist mode; stronger effect = lower value; max response, negative = inhibition, %; hit rate 2.5% among 360,000; AID 652054; in the data active = max response below about -50%; inconclusive = no clear call, values can overlap the other calls; note: % is set by controls: 0 for no effect and ±100 for the full control effect
#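 Cells plated overnight at 1500 cells/well, then exposed to library compounds with dopamine controls for 90 minutes at 37 degrees C. DiscoveRx reagent added for 30–60 minutes at room temperature; luminescence read, quantitative HTS format.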
# GLP1R ag: agonists of human GLP-1 receptor; P43220; HEK293 GLP-1R CRE-luciferase, luminescence, 4-6 h; cells express a hypersensitive GLP-1R form; Potency, µM (top dose mostly 45.6 µM), inactives show top-dose activation, most hits filed as activators; hit rate 0.007% among 380,000; AID 624172; note: potency is the fitted concentration of half-maximal effect; % of control where 0% means no effect
# Numbers without * were called inactive; ? = inconclusive; . = no result given. Unless noted, calls come from the whole dose curve; as a rule, active = well fitted curve in the direction sought with a large enough effect; inconclusive = small, poorly fitted or top-dose-only effect, or another doubt; inactive = no such curve, though single readings can be large; an effect the other way counts as inactive or inconclusive.
SMILES,D3 ag,GLP1R inv ag,D3 antag,GLP1R ag
CC1CC(C)CN(CCCNC(=O)c2cc3c(=O)[nH]c4ccccc4c3n2C)C1 (stereo not given),-3,?,-64*,8%
COc1cc(NS(=O)(=O)c2cccc3nsnc23)c(C(=O)O)cc1OC,-4,18%,-83*,1%
Cc1ccc(C)c(NC(=O)C2CCN(c3nn4c(=O)cc(C)nc4s3)CC2)c1,2,5%,.,.
Cc1cc(OCC(=O)Nc2ccc(N3CCN(C(=O)c4ccco4)CC3)cc2)cc(C)c1Cl,55*,-9%,53,0%
Cc1ccc(C(=O)COC(=O)COc2ccccc2[N+](=O)[O-])s1,-3,22%,3,-31%
CCCCCc1ccc(OCCC[n+]2ccccc2)c(CCCCC)c1,-33,7.9µM*,-15,1%
CCOC(=O)c1cnn(CCOC(=O)C2CC2)c1NC(=O)C1CC1,8,-27%,-99*,-14%
CCc1cccc(-n2nnc(-c3nc(-c4ccccc4Cl)no3)c2N)c1,11,-1%,.,.
COc1ccc(Cl)cc1Cn1c(C)c(C(=O)NCc2cccc(C(F)(F)F)c2)sc1=O,-4,?,-60*,-8%
O=C(Nc1ccccc1Sc1ccccc1)c1ccc(F)cc1,1,5µM*,-1,20%
CC(C#N)(Nc1ccc(Cl)cc1)c1cccnc1 (stereo not given),-18,-2%,-61*,-2%
Clc1cc(Cl)c(OCC#CI)cc1Cl,2,.,.,-4%
Oc1c(C(c2cccc(Cl)c2)N2CCOCC2)sc2nc(-c3ccco3)nn12 (stereo not given),-14,9%,.,.
CCOc1ccc(OCC)c(NC(=O)c2cc(-c3cccs3)nc3ccccc23)c1,-1,?,.,0%
O=C(Nc1ccccc1)OCCN1CCN(Cc2ccccc2)CCC1=O,-2,22%,26,-2%
Cc1cc(N2CCN(C)CC2)nc2ccc(NC(=S)N3CCN(c4ccc(Cl)cc4)CC3)cc12,-20,?,-25,1%
COc1ccc(OC)c(S(=O)(=O)ON2C(=O)c3ccccc3C2=O)c1,-20,132%,-97*,8%
CCN(CC1COc2ccccc2O1)C(=O)CN1C(=O)NC(C)(c2ccccc2)C1=O (stereo not given),55*,?,-13,7%
CCC(NC(=O)c1cccc(Cn2cc([N+](=O)[O-])cn2)c1)c1ccc(C(C)C)cc1 (stereo not given),-20,?,-53*,4%
Clc1ccc(/C=N\Nc2ccccc2)cc1,-12,4µM*,6,-5%
Cc1c(Cl)c([N+](=O)[O-])nn1CC(=O)NCc1ccc(Cl)cc1,-9,-4%,?,0%
O=C(N/N=C/c1cccs1)c1cc(-c2ccncc2)nc2ccccc12,-19,-45%,-24,-1%
O=C(NCc1cccs1)C(Cc1ccccc1)n1cccc1 (stereo not given),-4,?,-12,11%
CCC/C(=C1/c2ccccc2C(=O)N1c1ccccc1)c1ccc2c(c1)OCCO2,-1,?,-2,8%
Cc1nn(-c2ccccc2)c(C)c1C(=O)NCc1ccc(F)cc1,1,1%,-7,0%
SMILES,D3 ag,GLP1R inv ag,D3 antag,GLP1R ag
O=C(NCCN1CCOCC1)c1cc2sccc2n1Cc1ccc(Cl)cc1,-34,?,-96*,4%
O=[N+]([O-])c1cccc(CN2CCN(Cc3ccco3)CC2)c1,-23,-15%,-75*,-3%
COc1ccc(N=C2S/C(=C\c3ccc(Cl)c([N+](=O)[O-])c3)C(=O)N2CCN(C)C)cc1,-4,?,-128*,-4%
Cc1ccc2c(c1)N(C(=O)N1CCC(C(=O)NCc3ccco3)CC1)CC(C)O2 (stereo not given),-13,10%,.,.
Cc1oc2cc3oc(=O)c(CCC(=O)N[C@H](C(=O)O)C(C)C)c(C)c3cc2c1C,-1,3%,-16,4%
CCN(CC)CCN(C(=O)/C=C/c1cccs1)c1nc2ccc(F)cc2s1,-18,-18%,-71*,7%
O=[N+]([O-])c1cc(Br)cc(C=Nc2ccc3c(c2)OCO3)c1O,-14,-7%,-78*,-5%
Cc1ccc(C(=O)c2oc3ccccc3c2NC(=O)COc2ccc(C(C)(C)C)cc2)cc1,8,1%,.,.
CC1CCN(CC(=O)Nc2ccccc2Sc2ccccc2)CC1,0,4.5µM*,-19,4%
CC(C)NC(=O)N(C)C[C@H]1Oc2c(NC(=O)C3CCCCC3)cccc2C(=O)N([C@H](C)CO)C[C@@H]1C,9,7%,0,-2%
COc1ccccc1OCCOc1ccc(C(=O)c2ccccc2)cc1,3,8.9µM*,20,4%
COc1ccc(Cn2c(=O)[nH]c3cc(C(=O)NC4CCN(Cc5ccccc5)CC4)ccc32)cc1,-16,?,-67*,13%
C#CCOCCOCCOCCNc1nc(N2CCN(C(=O)[C@H]([C@@H](C)CC)n3cc(CCCCN)nn3)CC2)nc(N2CCN(C(=O)[C@H](CCCCN)n3cc(CC(C)O)nn3)CC2)n1 (stereo not given in full),-5,15%,-18,3%
Cn1c(=O)c(C(=O)NNC(=O)c2cccc(Cl)c2)c(O)c2ccccc21,7,?,3,0%
COC(=O)c1ccccc1NC(=O)c1cc(CN2CCOCC2)on1,-2,4%,.,.
COc1ccc(C)cc1NC(=O)C1CCN(C(=O)Cc2ccccc2)CC1,-4,-5%,-5,10%
Cc1onc(-c2c(Cl)cccc2Cl)c1C(=O)c1c[nH]c(C(=O)NCCCN2CCOCC2)c1,-1,0%,-54*,1%
C=C(C)Cn1c(=O)c2c(nc3n2CCN3c2ccc(CC)cc2)n(C)c1=O,8,2%,.,.
COc1cccc(NC(=O)CN(C)C(=O)c2cc(-c3ccc(F)cc3)nc3ccccc23)c1,8,7.1µM*,17,-20%
CSc1cccc(CN2CCCC(CO)(Cc3cccc(Cl)c3)C2)c1 (stereo not given),0,?,-3,12%
Oc1c(Cl)cc(Cl)cc1/C=N/c1nc(-c2ccc(Cl)cc2)cs1,-12,?,-82*,-12%
C[C@@H](CN1CCC[C@H]1CN1C(N)=NC[C@@H]1Cc1ccccc1)N1C[C@@H](Cc2ccccc2)N(CCc2ccc(Cl)c(Cl)c2)C1=N,-48,-12%,-53*,-7%
CCc1ccccc1NC(=O)Nc1ccc2c(c1)N(CC)C(=O)c1ccccc1S2,2,5µM*,.,.
CCN1CCc2c(sc3c2c(NCc2ccco2)nc2nnnn23)C1,2,1%,-65*,2%
